{"source": "ChEMBL document CHEMBL3988442", "about": "“University of Dundee, Small-Polar-MMV Screening Library” (2021)", "note": "Out of some 48,000 compounds screened, about 13,000 (27%) showed an effect of 50% or more. Some of the results follow."}
{"test_system": "Wolbachia pipientis", "assay": "Anti-Wolbachia Cell-Based Screen", "format": "functional", "set-up": "scale not given: in the data most compounds retested in dose-response had high values", "details": "5 µM", "units": {"Percent Effect": "%"}}
{"compound": "CCCSCC(=O)Nc1ncn(CC(=O)N2CCCCCC2)n1", "Percent Effect": -27.1}
{"compound": "CCCN1CCC2(C1)c1ccccc1S(=O)(=O)N2Cc1ccc(F)cc1", "note": "(centres undefined)", "Percent Effect": 8.528}
{"compound": "Cc1occc(=O)c1OCc1noc(C(=O)NC2CCCC2)n1", "Percent Effect": 110.2}
{"compound": "O=C(O)c1ccc(CCNC(=O)C2(O)Cc3ccccc3C2)cc1", "Percent Effect": 0.991}
{"compound": "Cc1ccc(N2CCCC(NCCCS(C)(=O)=O)C2)nn1", "note": "(centres undefined)", "Percent Effect": 0.9171}
{"compound": "Cc1[nH]ncc1C(C)NCc1cccnc1", "note": "(centres undefined)", "Percent Effect": -9.734}
{"compound": "Cc1nccn1CCC1CCCCN1Cc1ccc(N(C)C)nc1", "note": "(centres undefined)", "Percent Effect": 13.8}
{"compound": "COC(=O)C(c1cc(F)ccc1F)N(C)C(=O)c1cnccn1", "note": "(centres undefined)", "Percent Effect": 118.4}
{"compound": "Cc1cc(C(=O)NC2CCN(c3ncccc3C#N)CC2)no1", "Percent Effect": -13.19}
{"compound": "COc1cc(F)cc(NC(=O)NCc2cccc(N(C)C)n2)c1", "Percent Effect": 5.244}
{"compound": "COCC1CC2(CCN(Cc3nccs3)CC2)CN1Cc1ccccn1.O=C(O)C(F)(F)F.O=C(O)C(F)(F)F.O=C(O)C(F)(F)F", "note": "(centres undefined)", "Percent Effect": 106.7}
{"compound": "CCn1cc(C#N)c(=O)c2cc(Br)ccc21", "Percent Effect": -20.97}
{"compound": "CN1CCN(Cc2cnc3n2CCN(C(=O)c2ccoc2)C3)CC1", "Percent Effect": 1.07}
{"compound": "Cc1nc(C)n(CC2CN(CC(=O)Nc3cccnc3)CCO2)n1", "note": "(centres undefined)", "Percent Effect": 9.573}
{"compound": "CCCc1nc(C)c(C(=O)NC2CCN(c3ncccn3)CC2)s1", "Percent Effect": -4.746}
{"compound": "Cc1nccn1-c1ccc(=O)n(CCNC(=O)c2ccccn2)n1", "Percent Effect": 116.7}
{"compound": "Cc1cc(CN2CCCC(CNC(=O)Cn3cccn3)C2)oc1C", "note": "(centres undefined)", "Percent Effect": -41.99}
{"compound": "CC(C)c1ccc(OCCC(=O)NCCC(=O)N(C)C)cc1", "Percent Effect": 5.568}
{"compound": "CO[C@@H]1CN(c2ccccc2)S(=O)(=O)[C@@]12CCN(C(=O)N(C)C)C2", "Percent Effect": 88.6}
{"compound": "O=C(NCc1ccccn1)c1cncc(C2CCCN2)n1", "note": "(centres undefined)", "Percent Effect": 138.1}
{"compound": "COc1cc(C)nc(N2CCN(C(=O)CCn3cc(C)cn3)CC2)n1", "Percent Effect": -7.08}
{"compound": "COCc1nc2cc(NCc3ccncc3)ccc2o1", "Percent Effect": 5.074}
{"compound": "COC(=O)C(NC(=O)c1ccc(NC2CC2)nc1)c1ccccc1", "note": "(centres undefined)", "Percent Effect": -0.3075}
{"compound": "Cn1cnnc1C1CCCN(C(=O)NCc2ccccn2)C1", "note": "(centres undefined)", "Percent Effect": 107.2}
{"compound": "Cc1csc(N2CCCN(C(=O)c3cnns3)CC2)n1", "Percent Effect": 3.916}
{"compound": "CC(=O)Nc1ccc2nc(-c3nccn3CC(C)(C)CO)ccc2c1", "Percent Effect": 3.908}
{"compound": "NC(=O)c1ccc(CNC2CCCSC2)cc1", "note": "(centres undefined)", "Percent Effect": -4.812}
{"compound": "O=C(CCCNC(=O)Nc1ccc(F)cc1F)Nc1cn[nH]c1", "Percent Effect": -17.8}
{"compound": "COCCC(=O)N1CCC2(CC1)CC(c1ccccc1)CN(C)C2", "note": "(centres undefined)", "Percent Effect": 9.484}
{"compound": "COc1ccccc1C1(CNc2nnc(C)c(C)c2C#N)CCOCC1", "Percent Effect": 0.2404}
{"compound": "Cc1n[nH]c(C)c1CNC(=O)c1cn(CCC2CCCCN2)nn1", "note": "(centres undefined)", "Percent Effect": -13.81}
{"compound": "Cc1nc(CN2C(=O)CCC23CCN(Cc2ccco2)CC3)cs1", "Percent Effect": 111.9}
{"compound": "CCOCC(=O)N1CCC(Oc2ccc(Cl)cn2)CC1", "Percent Effect": -5.53}
{"compound": "Cc1ccc(-c2nnc(CN3CC(n4cc(C)cn4)C3)o2)cc1", "Percent Effect": 13.03}
{"compound": "NC(=O)c1ccc(C(=O)N2CCCCC2C2OCCO2)cc1", "note": "(centres undefined)", "Percent Effect": -10.24}
{"compound": "CCc1cc(CNC(=O)Nc2cc(F)ccc2N2CCCCC2)on1", "Percent Effect": -38}
{"compound": "CCCS(=O)(=O)CCN1CCN(C(C#N)c2ccccc2)CC1", "note": "(centres undefined)", "Percent Effect": 125.8}
{"compound": "CCN(CC)c1ccc(NS(=O)(=O)c2cnn(C)c2)cn1", "Percent Effect": -7.679}
{"compound": "COCC(=O)N(C)Cc1nc(N(C)C)ncc1-c1ccncc1", "Percent Effect": 115.9}
{"compound": "CC[C@@]1(O)CCN(C(=O)CCc2cnn(C)c2)C[C@H]1O", "Percent Effect": -7.505}
{"compound": "CNC(=O)C1(N2CCC[C@H]2C(=O)NC2CCCCC2)CCOCC1.Cl", "Percent Effect": -2.575}
{"compound": "NC(=O)CN1CC2(CCC1=O)CCN(Cc1cc(F)ccc1Cl)CC2", "Percent Effect": 6.267}
{"compound": "CC(C)c1cc(COCCCC(=O)O)no1", "Percent Effect": 94.89}
{"compound": "CCc1noc(CNc2ccc(C(=O)N3CCCC(C)C3)cc2C)n1", "note": "(centres undefined)", "Percent Effect": -0.296}
{"compound": "O=C(c1ccoc1)N1Cc2cnn(CC3CC3)c2C(COCC2CC2)C1", "note": "(centres undefined)", "Percent Effect": 83.82}
{"compound": "C=C(C)CN(CC)S(=O)(=O)c1c(F)cc(NC(C)=O)cc1F", "Percent Effect": 26.08}
{"compound": "Cc1occc1CNC(=O)N(CCCO)C1CCc2ccccc21", "note": "(centres undefined)", "Percent Effect": -0.08809}
{"compound": "CS(=O)(=O)NCCC(=O)N1CCCC1c1noc(C2CC2)n1", "note": "(centres undefined)", "Percent Effect": -8.062}
{"compound": "Cn1ccnc1C(=O)NCc1cnc2n1CCN(CC1CC1)CC2.O=C(O)C(F)(F)F.O=C(O)C(F)(F)F", "Percent Effect": 88.03}
{"compound": "O=C(c1cc(F)ccc1F)C1CCN(C(=O)c2cccnc2O)CC1", "Percent Effect": -3.966}
{"compound": "CCN(C(C)=O)c1nc(CN2CCN(c3nccs3)CC2)cs1", "Percent Effect": -119}
{"compound": "COC1CN(C(=O)C2CC2)CCC(=O)N(C)c2ccccc21", "note": "(centres undefined)", "Percent Effect": 115}
{"compound": "NC(=O)C1CCN(CCc2ccc(NCc3cscn3)cc2)CC1", "Percent Effect": 0.9786}
{"compound": "Cc1ccc(CN2CC[C@@H]3OCCN(Cc4ccncc4)[C@H]3CC2)s1.O=C(O)C(F)(F)F.O=C(O)C(F)(F)F.O=C(O)C(F)(F)F", "Percent Effect": 91.24}
